{"source": "ChEMBL document CHEMBL4513216", "about": "“Probing the Open Global Health Chemical Diversity Library for Multistage-Active Starting Points for Next-Generation Antimalarials” (ACS Infect Dis, 2020)", "note": "About 8,600 (12%) of roughly 69,000 compounds showed an effect of 50% or more. For the sample, strong results were picked, then their nearest neighbours and some compounds at random.", "data": [{"tested_on": "Plasmodium berghei", "assay": "Screen against P. berghei liver stage (PbLuc), transformed with Luciferase, at 10uM", "type": "functional, HepG2", "conditions": "tested at 10 uM", "units": {"INHIBITION": "%"}, "values": [{"smiles": "COC(=O)c1ccc(C)c(N2CCNC2=O)c1", "INHIBITION": 34}, {"smiles": "CC(Oc1ccccc1)C(=O)N1CCCN(Cc2nccn2C)CC1", "note": "(configuration not stated)", "INHIBITION": 54.4}, {"smiles": "O=S(=O)(N1CCCCC1)N1CCc2nc(C3CCNCC3)ncc2C1", "INHIBITION": 22.2}, {"smiles": "c1ccc(OC2COC3(CCN(Cc4ccccn4)CC3)C2)cc1", "note": "(configuration not stated)", "INHIBITION": 81.2}, {"smiles": "COc1cc(CN2C[C@@H]3CNC(=O)[C@H](C)[C@@H]3C2)cc(OC)c1", "INHIBITION": -24.5}, {"smiles": "CC(=O)c1cc(Br)cc(F)c1OCC(=O)NC(C)C", "INHIBITION": 56.9}, {"smiles": "COC(=O)c1ccc(N(C(=O)c2cccnc2C)C(C)C)c(C)c1", "INHIBITION": -4.63}, {"smiles": "CCOc1ncccc1NC(=O)NC1CCN(S(C)(=O)=O)CC1", "INHIBITION": 44.8}, {"smiles": "NC(=O)C1CCN(C(=O)NC2CCN(CC3CCCC3)C2)CC1", "note": "(configuration not stated)", "INHIBITION": 7.83}, {"smiles": "Clc1cc(CN2CCCCC2Cn2cncn2)c2ncccc2c1", "note": "(configuration not stated)", "INHIBITION": -9.83}, {"smiles": "O=C(c1cnccn1)N1CCCC(c2cccc(-n3ccnc3)n2)C1", "note": "(configuration not stated)", "INHIBITION": 50.1}, {"smiles": "CC(c1cc(O)nc(NC2CCCC2)n1)n1ncc2ccccc2c1=O", "note": "(configuration not stated)", "INHIBITION": 4.8}, {"smiles": "CC(C)CCC(=O)NCCc1ccn(-c2ccccc2)n1", "INHIBITION": 5.7}, {"smiles": "Cn1ccnc1CN1CCN(Cc2noc(-c3ccccc3)n2)CC1", "INHIBITION": 24.4}, {"smiles": "CCS(=O)(=O)N1CCCC2(COCCN(c3nnc(C)o3)C2)C1", "note": "(configuration not stated)", "INHIBITION": 29.8}, {"smiles": "COc1ccc(C)cc1CN(CC(N)=O)C(C)C", "INHIBITION": -4.63}, {"smiles": "Cc1ccc(OCC(O)CNC(=O)C2(c3ccc(F)cc3)CC2)cc1", "note": "(configuration not stated)", "INHIBITION": -26.1}, {"smiles": "Cc1ccccc1C(=O)N1C[C@@H]2COC[C@]2(COCc2cccnc2)C1", "INHIBITION": 1.9}, {"smiles": "O=C(C1CC=CC1)N1CCC2(CC1)CNCCO2", "INHIBITION": 29}, {"smiles": "CN(C)C(=O)CNS(=O)(=O)c1cc(Br)ccc1F", "INHIBITION": 42.4}, {"smiles": "Fc1cnc(N2CC[C@@H]3O[C@@H](COCc4ccccn4)CC[C@@H]32)nc1", "INHIBITION": 18.5}, {"smiles": "COC(=O)c1sccc1CN1CCN(C(=O)c2ccc(C)o2)CC1", "INHIBITION": 30.9}, {"smiles": "O=C(Nc1ccccn1)c1cncc(C2CCNCC2)n1", "INHIBITION": -35.5}, {"smiles": "COCC(=O)N1CCN(C(C)c2ncc(-c3ccccc3)o2)CC1", "note": "(configuration not stated)", "INHIBITION": 40.2}, {"smiles": "Cc1cccc(CN2CCCC2(C(N)=O)c2cnccn2)n1", "note": "(configuration not stated)", "INHIBITION": 42.4}, {"smiles": "CNC(=O)c1cn[nH]c1C1CCN(Cc2cccc(C)c2OC)C1", "note": "(configuration not stated)", "INHIBITION": 6.32}, {"smiles": "COc1cccc(OCC(=O)N(C)c2cccnc2)c1", "INHIBITION": 53.7}, {"smiles": "CC(C)(C)c1ccc(OCC(N)=O)c(CN2C[C@H]3CC(O)C[C@H]3C2)c1", "note": "(some centres not stated)", "INHIBITION": 25.8}, {"smiles": "NC(=O)c1ccc(NC2CCOC3(CCCC3)C2)nn1", "note": "(configuration not stated)", "INHIBITION": 7.18}, {"smiles": "Cc1nc(C)c(CNCC2CCCn3ccnc32)s1", "note": "(configuration not stated)", "INHIBITION": 28.7}, {"smiles": "Cc1nnc(NC(=O)C2CSCN2C(=O)C2CCCC2)s1", "note": "(configuration not stated)", "INHIBITION": 25.4}, {"smiles": "CCn1ncc2c1CCCC2NCc1cccc2c1OCCCO2", "note": "(configuration not stated)", "INHIBITION": 40}, {"smiles": "CCCc1nnc(NC(=O)N2CCCC(NC(C)=O)C2)s1", "note": "(configuration not stated)", "INHIBITION": 17}, {"smiles": "COCC(=O)NCc1cc(=O)n2c(n1)CN(Cc1ccncc1)CCC2", "INHIBITION": 22.2}, {"smiles": "CCN(Cc1ccncc1)c1cc(C2CCNCC2)nc(C)n1", "INHIBITION": 14.6}, {"smiles": "CCOc1ccc(C(=O)N2C[C@@H]3CC[C@H]2CN(C(=O)C2CCC2)C3)cc1", "INHIBITION": 30.3}, {"smiles": "CN(C)C(=O)C1CN(Cc2ccsc2)Cc2ccnn2C1", "note": "(configuration not stated)", "INHIBITION": 52.6}, {"smiles": "CCc1cnc2c(c1NCc1cccc(OC)c1)c(=O)n(C)c(=O)n2C", "INHIBITION": 55.3}, {"smiles": "COc1cccc(NC(=O)Cn2c(=O)nc(N)c3cc(C)sc32)c1", "INHIBITION": -12.5}, {"smiles": "COC(=O)CSCc1noc(-c2ccc(Cl)cc2)n1", "INHIBITION": 46.6}, {"smiles": "CCc1csc(CNCC(=O)Nc2ccc(Cl)c(C)c2)n1", "INHIBITION": 49}, {"smiles": "Cc1cc(CN(C)C(=O)NCc2ccco2)no1", "INHIBITION": 14.1}, {"smiles": "CNC(=O)[C@H]1C[C@@H]2CCN(Cc3nccs3)C[C@H]2O1", "INHIBITION": 26.4}, {"smiles": "CCc1nc(NC(=O)N(C)Cc2ccoc2)nn1C", "INHIBITION": 63.6}, {"smiles": "c1cnc2c(CN3CCCCC3c3ccncn3)cnn2c1", "note": "(configuration not stated)", "INHIBITION": 16.5}, {"smiles": "Cn1cnnc1CC1CCN(Cc2nn(C)c3cccc(Cl)c23)CC1", "INHIBITION": 75.4}, {"smiles": "Cc1occc1C(=O)N1CCCC2(CCN(CCN3CCCC3)C2=O)C1", "note": "(configuration not stated)", "INHIBITION": 23.5}, {"smiles": "O=C(NCC1(O)COCCN(Cc2ccc(O)cc2)C1)c1cnccn1", "note": "(configuration not stated)", "INHIBITION": -42.9}, {"smiles": "CN1CCC(c2nnc3n2CCN(S(=O)(=O)c2ccccc2Cl)C3)CC1", "INHIBITION": 10.75}, {"smiles": "CN(C)C(=O)Cn1c2c(ccc1=O)CCN(Cc1cnn(C)c1)CC2", "INHIBITION": 52.4}, {"smiles": "COc1ccc(-n2cnnc2CC2CCNCC2)cc1", "INHIBITION": 65.7}, {"smiles": "O=C(CC1CC1)N1CCCC2(CCC(=O)N2CC2CC2)CC1", "note": "(configuration not stated)", "INHIBITION": 6.27}, {"smiles": "CCCc1noc(CNC2CCCN(Cc3noc(C4CC4)n3)C2)n1", "note": "(configuration not stated)", "INHIBITION": -37.7}, {"smiles": "CC(C)[C@H]1CN(Cc2ccccn2)C[C@@H]1NC(=O)CC1CCC1", "INHIBITION": 41.8}, {"smiles": "CN(C)C(=O)Cn1cc(C(=O)NCCc2ccc(Cl)cc2Cl)nn1", "INHIBITION": -27.8}, {"smiles": "Cc1ccc(F)c2c1CCCN2CC(=O)NC1CCS(=O)(=O)C1", "note": "(configuration not stated)", "INHIBITION": 45}, {"smiles": "CN(C(=O)c1cn(C)cn1)[C@@H]1CCC[C@@H](Oc2ccccc2)[C@@H]1O", "INHIBITION": 60.5}, {"smiles": "O=C(CN1CCCC(Cn2cncn2)C1)NCCC1=CCCCC1", "note": "(configuration not stated)", "INHIBITION": 37.9}, {"smiles": "Cc1cccnc1NC(=O)C1(n2cnnn2)CCCCC1", "INHIBITION": 49.5}, {"smiles": "CN(C)c1nccc(N(C)C2CCCCC2)n1", "INHIBITION": 25.5}, {"smiles": "Cc1ccc(N2CCCc3sc(C(=O)NCc4cccnc4)nc32)nn1", "INHIBITION": 63.5}, {"smiles": "Cc1cc(C2CCN(C(=O)c3cnn(C)c3)CC2)ccn1", "INHIBITION": -4.51}, {"smiles": "CCNC(=O)CN(CC)C(=O)c1cccc(Nc2cnn(C)c2)c1", "INHIBITION": 70.3}, {"smiles": "COc1cccc(-n2cc3[nH]c(=O)n(Cc4cccc(F)c4)n3c2=O)c1", "INHIBITION": 36.3}, {"smiles": "COC[C@H]1CC[C@@H]2[C@@H](CCN2Cc2ccco2)O1", "INHIBITION": -6.39}, {"smiles": "O=C1N(Cc2cccnc2)CCC12CCCN(c1ncc(F)cn1)C2", "note": "(configuration not stated)", "INHIBITION": -42}, {"smiles": "O=C(C1COc2ccccc2O1)N1Cc2cnn(CCO)c2C1", "note": "(configuration not stated)", "INHIBITION": 13.7}]}]}
